# Results as given in PubChem BioAssay (NCATS).
# Inconclusive results are not listed. Where a call stands in place of a potency, no number is given. Unmarked numbers belong to inactive results. Activity calls are given as the source filed them. The call rests on the fitted dose curve.
# Test: Cytotoxicity counterscreen for inhibitors of SARS-CoV-2 cell entry (AID 1645845); further: nearly all actives have a fitted effect of over 50% in size
# Conditions: cell viability (SARS-CoV-2 entry assay cells); series mostly up to 57.1 µM; activity change, negative = cytotoxicity: at the top concentration
# How it was run: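 Expi293F/hACE2 cells seeded overnight; cpd pin-transferred in DMSO, 1 h preincubation, + media, 48 h 37 C 5% CO2; ATPLite 1step luminescence; normalized to cells and no cells.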
Structure (SMILES),"activity change, negative = cytotoxicity [%]",outcome,Potency
Cc1c(-c2ccccc2)oc2c(C(=O)OCCN3CCCCC3)cccc2c1=O,-7.16,–,–
CCCCN(CCCC)CC(O)c1cc(Cl)cc2c1-c1ccc(Cl)cc1/C2=C/c1ccc(Cl)cc1 (configuration not stated),1.17,–,–
CN1CCCC(n2nc(Cc3ccc(Cl)cc3)c3ccccc3c2=O)CC1 (configuration not stated),–,inactive,–
C[C@@H]1C[C@H]2[C@@H]3CCC4=CC(=O)C=C[C@]4(C)[C@@]3(F)[C@@H](O)C[C@]2(C)[C@@]1(O)C(=O)COC(=O)c1ccncc1,–,inactive,–
CCN(CC)CCOC(=O)C(Cc1cccc2ccccc12)CC1CCCO1 (configuration not stated),–,inactive,–
O=C1N(c2ccccc2)c2ccccc2C1(Cc1ccncc1)Cc1ccncc1,–,inactive,–
COCCOC(=O)C1=C(C)NC(C)=C(C(=O)OC/C=C/c2ccccc2)C1c1cccc([N+](=O)[O-])c1 (configuration not stated),-22.4,–,–
CCOC(=O)c1ccc(NC(=O)CN2CCCCC2)cc1,2.63,–,–
CN(C)CCN1C(=O)c2ccccc2N(C)c2ccccc21,–,inactive,–
CN(C)CCOc1ccccc1Cc1ccccc1,-8.72,–,–
CCC(=O)c1ccc2c(c1)N(CCCN(C)C)c1ccccc1S2,-28.1,–,–
COC(=O)Nc1nc2ccc(Sc3ccccc3)cc2[nH]1,–,–,inactive
CC(C)=CCOc1ccc(/C=C/C(=O)c2ccc(OCC=C(C)C)cc2OCC(=O)O)cc1,–,inactive,–
O=C(CCCCC(=O)Nc1c(I)cc(I)c(C(=O)O)c1I)Nc1c(I)cc(I)c(C(=O)O)c1I,–,inactive,–
CC(C)(C)NCC(O)COc1cccc2c1CCC(=O)N2 (configuration not stated),-5.83,–,–
Oc1ccc(CCNCCCCCCNCCc2ccccc2)cc1O,-4.56,–,–
CCN(CC)CCOc1ccc(Cc2ccccc2)cc1,–,inactive,–
